The other results are listed elsewhere or left out. Calls of active or inactive are those of the source.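 How the source made its calls, unless noted: active means mean inhibition of the reporter signal across four replicates at the single tested dose of 50% or more; inactive means the rest.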
System: not listed separately
Assay: HIF-1a luciferase reporter signal reduction – MiaPaCa-2 cells, single concentration, counter-screen for HIF-2a inhibitor project, confirmation (AID 651589)
Conditions: MiaPaCa-2 HIF-1a luciferase reporter, desferoxamine, overnight; at 18.8 µM; stronger effect = higher value

Row | Compound | inhibition
1 | COc1ccc(C(=O)/C=C/Nc2ccccn2)cc1 | 79.7% (active)
2 | C=CCn1c(C)cc(C2=NNC(=NCC)SC2)c1C | 104% (active)
3 | O=C(CN1C(=O)c2ccccc2S1(=O)=O)N1CCc2ccccc21 | 96% (active)

Target: Tumor necrosis factor receptor superfamily member 10B (Homo sapiens) (UniProt O14763)
Sequence (O14763 whole entry, looked up): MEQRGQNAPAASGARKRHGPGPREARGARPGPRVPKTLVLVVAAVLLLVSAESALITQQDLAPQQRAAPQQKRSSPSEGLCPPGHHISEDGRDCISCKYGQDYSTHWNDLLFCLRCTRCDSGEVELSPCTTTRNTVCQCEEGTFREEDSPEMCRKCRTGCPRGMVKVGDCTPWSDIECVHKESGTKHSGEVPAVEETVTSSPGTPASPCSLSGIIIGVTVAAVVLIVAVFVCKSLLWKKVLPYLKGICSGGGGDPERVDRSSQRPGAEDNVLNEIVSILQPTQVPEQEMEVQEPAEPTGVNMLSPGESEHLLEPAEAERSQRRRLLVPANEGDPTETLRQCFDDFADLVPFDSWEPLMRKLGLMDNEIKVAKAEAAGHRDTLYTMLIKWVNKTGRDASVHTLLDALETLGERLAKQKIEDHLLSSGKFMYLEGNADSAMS
Assay: viability loss of caspase-8 NB7 cells with TRAIL – with/without TRAIL, luminescence panel, confirmation (AID 651596; in the data active means activity above about 50%)
Conditions: NB7 neuroblastoma + caspase-8, TRAIL sensitization, NB7 Caspase-8, with TRAIL, mean of runs, at 10 µM, stronger effect = higher value

Row | Compound | activity
4 | O=C(O)c1ccc(N/N=C/c2cn(-c3ccccc3)nc2-c2cccs2)cc1 | 77.9%
5 | COc1ccc(C(=O)/C=C/Nc2ccccn2)cc1 | 81.4%
6 | C=CCn1c(C)cc(C2=NNC(=NCC)SC2)c1C | 93.8%

System: not listed separately
Assay: as above
Conditions: NB7 neuroblastoma + caspase-8, without TRAIL, NB7 Caspase-8, without TRAIL, mean of runs, at 10 µM

Row | Compound | activity
7 | O=C(O)c1ccc(N/N=C/c2cn(-c3ccccc3)nc2-c2cccs2)cc1 | 73.7%
8 | COc1ccc(C(=O)/C=C/Nc2ccccn2)cc1 | 68.6%
9 | C=CCn1c(C)cc(C2=NNC(=NCC)SC2)c1C | 90.7%
